# From PubChem BioAssay (EPA / NIEHS)
# Several values for one entry are separate records, joined by “and”; a condition that tells them apart may be missing. Equal entries are not always repeated. Results filed as inconclusive are left out. Activity calls are given as the source filed them. How the source made its calls: active means hit-call score of the fitted dose curve at least 0.9, where 1 is the maximum; inconclusive means response in the unintended direction; inactive means score below 0.9.
# Key:
# [1] = target: rat Somatostatin Receptor (SST), Sstr1 (gene 25033) (UniProt P28646); test: NVS_GPCR_rSST: NovaScreen (NVS) G Protein-Coupled Receptor Assay for rat Somatostatin Receptor (SST) (AID 2283314)
# rat Somatostatin Receptor (SST), Sstr1 (gene 25033), sequence (P28646 whole entry, looked up): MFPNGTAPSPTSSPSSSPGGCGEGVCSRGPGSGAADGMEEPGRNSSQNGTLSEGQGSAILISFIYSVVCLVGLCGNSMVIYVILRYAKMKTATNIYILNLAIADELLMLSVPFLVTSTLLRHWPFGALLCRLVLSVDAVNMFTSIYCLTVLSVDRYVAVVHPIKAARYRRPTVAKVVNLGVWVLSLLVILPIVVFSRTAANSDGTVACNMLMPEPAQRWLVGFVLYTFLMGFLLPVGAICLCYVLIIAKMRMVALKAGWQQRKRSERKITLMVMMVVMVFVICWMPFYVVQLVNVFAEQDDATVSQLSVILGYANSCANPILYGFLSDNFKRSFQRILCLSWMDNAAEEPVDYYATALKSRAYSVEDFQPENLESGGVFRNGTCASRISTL
# Experimental: NVS_GPCR_rSST is a biochemical, single-readout assay that uses extracted gene-proteins from Rat forebrain membranes in a tissue-based cell-free assay. Measurements were taken 1 hour after chemical dosing in a 96-well plate.NVS_GPCR_rSST is one of one assay component(s) measured or calculated from the NVS_GPCR_rSST assay. It is designed to make measurements of radioligand binding, a form of binding reporter, as detected with scintillation counting signals by Filter-based radiodetection technology.Data from the assay component NVS_GPCR_rSST was analyzed into 1 assay endpoint. This assay endpoint, NVS_GPCR_rSST, was analyzed in the positive analysis fitting direction relative to DMSO as the negative control and baseline of activity. […] Furthermore, this assay endpoint can be referred to as a primary readout, because the performed assay has only produced 1 assay endpoint. […]
# Binding assays used specific radioligands (tritiated, iodinated) with non-radioactive competitive displacement ligands in agonist or antagonist protocols (as indicated) and various reference compounds and inhibitors to titrate specific binding to receptors and transporters. Most enzyme assays (CYPs, kinases, phosphatases, proteases, HDACs) used recombinant protein and specific substrates (fluorescence mostly, some colorimetric and radioactive) and inhibitors, followed by a biochemical separation of substrate and product. […]
# [2] = tested on: rat Adrenergic, Alpha 1B Receptor (Adra1B), gene 24173; test: NVS_GPCR_rAdra1B: NovaScreen (NVS) G Protein-Coupled Receptor Assay for rat Adrenergic, Alpha 1B Receptor (Adra1B) (AID 2283297)
# Outline: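 Rat liver membranes, radioligand displacement with filter-based scintillation detection, 1 h incubation. Primary screen in duplicate at 25 uM; actives retested in concentration series; activity relative to DMSO.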
# [3] = target: rat Adrenergic Receptor, Alpha 2 (Adra2), Non-selective Binding, Adra2a (gene 25083) (UniProt P22909); test: NVS_GPCR_rAdra2_NonSelective: NovaScreen (NVS) G Protein-Coupled Receptor Assay for rat Adrenergic Receptor, Alpha 2 (Adra2), Non-selective Binding (AID 2283299)
# rat Adrenergic Receptor, Alpha 2 (Adra2), Non-selective Binding, Adra2a (gene 25083), sequence (P22909 whole entry, looked up): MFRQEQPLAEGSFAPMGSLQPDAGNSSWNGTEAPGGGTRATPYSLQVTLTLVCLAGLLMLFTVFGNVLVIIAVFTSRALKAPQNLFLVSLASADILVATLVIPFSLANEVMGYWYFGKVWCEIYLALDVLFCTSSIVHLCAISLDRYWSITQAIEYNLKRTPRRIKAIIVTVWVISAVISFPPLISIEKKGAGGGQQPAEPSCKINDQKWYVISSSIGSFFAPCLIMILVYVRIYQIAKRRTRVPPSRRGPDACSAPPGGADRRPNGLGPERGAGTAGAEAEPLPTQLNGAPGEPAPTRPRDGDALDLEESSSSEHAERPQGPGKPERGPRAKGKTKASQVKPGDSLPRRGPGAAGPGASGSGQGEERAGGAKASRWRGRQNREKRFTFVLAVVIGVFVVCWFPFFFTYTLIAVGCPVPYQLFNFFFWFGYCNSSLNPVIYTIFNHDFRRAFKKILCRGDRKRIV
# Outline: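 Rat cortical membranes, radioligand competitive displacement read by filter-based scintillation counting 1.25 hours after dosing. Primary screen in duplicate at 25 uM; actives followed up in concentration series.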
# [4] = target: rat Histamine Receptor (H3), Hrh3 (gene 85268) (UniProt Q9QYN8); test: NVS_GPCR_rH3: NovaScreen (NVS) G Protein-Coupled Receptor Assay for rat Histamine Receptor (H3) (AID 2283303)
# rat Histamine Receptor (H3), Hrh3 (gene 85268), sequence (Q9QYN8 whole entry, looked up): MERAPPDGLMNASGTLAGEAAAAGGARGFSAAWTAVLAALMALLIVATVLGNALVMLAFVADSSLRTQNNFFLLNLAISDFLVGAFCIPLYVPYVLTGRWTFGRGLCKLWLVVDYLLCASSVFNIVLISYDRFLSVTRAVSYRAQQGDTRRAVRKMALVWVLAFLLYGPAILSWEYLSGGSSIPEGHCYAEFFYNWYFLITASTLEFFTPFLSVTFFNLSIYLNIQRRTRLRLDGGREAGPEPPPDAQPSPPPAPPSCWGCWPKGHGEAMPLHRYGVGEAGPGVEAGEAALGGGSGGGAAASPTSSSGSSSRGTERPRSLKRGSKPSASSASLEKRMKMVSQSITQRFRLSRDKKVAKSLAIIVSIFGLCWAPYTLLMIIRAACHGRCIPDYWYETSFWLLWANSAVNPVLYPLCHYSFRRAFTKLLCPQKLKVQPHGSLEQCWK
# Outline: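 Rat forebrain membranes incubated 1 h with compound; radioligand displacement measured by filter-based scintillation counting. Single-concentration duplicates at 25 µM, then concentration-response up to 50 µM, relative to DMSO.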
# Adra2b (gene 24174) = Adra2b (gene 24174) (UniProt P19328); test: NVS_GPCR_rmAdra2B: NovaScreen (NVS) G Protein-Coupled Receptor Assay for hybird cells Adrenergic, Alpha 2B Receptor (Adra2B) (AID 2283306)
# Adra2b (gene 24174), sequence (P19328 whole entry, looked up): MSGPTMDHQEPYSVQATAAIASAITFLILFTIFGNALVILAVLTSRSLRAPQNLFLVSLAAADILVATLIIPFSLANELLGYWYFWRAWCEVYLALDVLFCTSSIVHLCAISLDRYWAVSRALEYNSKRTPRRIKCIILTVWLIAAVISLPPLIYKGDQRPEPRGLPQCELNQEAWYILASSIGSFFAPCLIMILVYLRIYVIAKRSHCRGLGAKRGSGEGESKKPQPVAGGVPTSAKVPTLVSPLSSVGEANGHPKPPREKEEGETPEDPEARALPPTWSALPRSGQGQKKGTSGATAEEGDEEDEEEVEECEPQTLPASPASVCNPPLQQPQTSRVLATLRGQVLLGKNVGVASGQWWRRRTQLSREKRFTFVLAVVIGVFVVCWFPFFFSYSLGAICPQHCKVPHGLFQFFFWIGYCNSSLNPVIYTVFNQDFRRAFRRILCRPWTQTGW
# Outline: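 Radioligand filter-binding assay on membrane proteins from neuroglioma/blastoma hybrid cells (rodent), 1 h after dosing; scintillation counting, loss of signal vs DMSO. Primary screen in duplicate at 25 uM, actives then run in concentration series.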
# [5] = target: rat Serotonin, 5-Hydroxytryptamine Receptor (5HT), Non-Selective Binding, Htr1a (gene 24473) (UniProt P19327); test: NVS_GPCR_r5HT_NonSelective: NovaScreen (NVS) G Protein-Coupled Receptor Assay for rat Serotonin, 5-Hydroxytryptamine Receptor (5HT), Non-Selective Binding (AID 2283295)
# rat Serotonin, 5-Hydroxytryptamine Receptor (5HT), Non-Selective Binding, Htr1a (gene 24473), sequence (P19327 whole entry, looked up): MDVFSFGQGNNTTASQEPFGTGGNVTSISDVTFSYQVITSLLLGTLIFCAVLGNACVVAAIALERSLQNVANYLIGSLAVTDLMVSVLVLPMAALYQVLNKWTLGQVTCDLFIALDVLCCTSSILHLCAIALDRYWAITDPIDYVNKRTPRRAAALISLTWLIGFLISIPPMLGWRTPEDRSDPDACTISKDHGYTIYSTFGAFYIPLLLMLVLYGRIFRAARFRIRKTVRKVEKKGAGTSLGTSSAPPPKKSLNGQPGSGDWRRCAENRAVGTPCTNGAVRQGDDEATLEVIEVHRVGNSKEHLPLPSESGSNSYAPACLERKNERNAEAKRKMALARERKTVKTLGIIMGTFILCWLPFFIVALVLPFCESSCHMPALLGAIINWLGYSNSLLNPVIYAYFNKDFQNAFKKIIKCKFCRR
# Outline: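 Radioligand displacement on rat cortical membranes, 1 h incubation, filter-based scintillation counting. Primary duplicates at 25 uM, actives retested in concentration series; loss of signal fitted against DMSO as baseline.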
# [6] = target: rat Adrenergic, Alpha 1A Receptor (Adra1A), Adra1a (gene 29412) (UniProt P43140); test: NVS_GPCR_rAdra1A: NovaScreen (NVS) G Protein-Coupled Receptor Assay for rat Adrenergic, Alpha 1A Receptor (Adra1A) (AID 2283296)
# rat Adrenergic, Alpha 1A Receptor (Adra1A), Adra1a (gene 29412), sequence (P43140 whole entry, looked up): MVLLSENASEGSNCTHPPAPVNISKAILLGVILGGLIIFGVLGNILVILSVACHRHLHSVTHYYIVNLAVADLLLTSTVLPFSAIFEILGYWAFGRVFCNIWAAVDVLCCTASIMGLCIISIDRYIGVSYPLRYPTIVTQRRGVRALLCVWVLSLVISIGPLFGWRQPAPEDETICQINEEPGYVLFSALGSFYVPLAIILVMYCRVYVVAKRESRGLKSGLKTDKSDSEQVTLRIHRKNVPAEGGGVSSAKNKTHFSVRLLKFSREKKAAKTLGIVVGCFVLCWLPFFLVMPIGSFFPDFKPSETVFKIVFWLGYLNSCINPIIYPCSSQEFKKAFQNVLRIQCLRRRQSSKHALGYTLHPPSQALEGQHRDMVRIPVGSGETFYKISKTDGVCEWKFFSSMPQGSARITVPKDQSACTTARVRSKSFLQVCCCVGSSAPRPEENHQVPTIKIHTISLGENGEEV
# Experimental: NVS_GPCR_rAdra1A is a biochemical, single-readout assay that uses extracted gene-proteins from Rat cortical membranes (pretreated with chlorethyl clonidine-CEC) in a tissue-based cell-free assay. Measurements were taken 1 hour after chemical dosing in a 48-well plate.NVS_GPCR_rAdra1A is one of one assay component(s) measured or calculated from the NVS_GPCR_rAdra1A assay. It is designed to make measurements of radioligand binding, a form of binding reporter, as detected with scintillation counting signals by Filter-based radiodetection technology.Data from the assay component NVS_GPCR_rAdra1A was analyzed into 1 assay endpoint. This assay endpoint, NVS_GPCR_rAdra1A, was analyzed in the positive analysis fitting direction relative to DMSO as the negative control and baseline of activity. Using a type of binding reporter, loss-of-signal activity can be used to understand changes in the binding as they relate to the gene Adra1a. Furthermore, this assay endpoint can be referred to as a primary readout, because the performed assay has only produced 1 assay endpoint. To generalize the intended target to other relatable targets, this assay endpoint is annotated to the gpcr intended target family, where the subfamily is rhodopsin-like receptor. […]
# [7] = target: rat Neurokinin-1 Receptor (NK1), Tacr1 (gene 24807) (UniProt P14600); test: NVS_GPCR_rNK1: NovaScreen (NVS) G Protein-Coupled Receptor Assay for rat Neurokinin-1 Receptor (NK1) (AID 2283309)
# rat Neurokinin-1 Receptor (NK1), Tacr1 (gene 24807), sequence (P14600 whole entry, looked up): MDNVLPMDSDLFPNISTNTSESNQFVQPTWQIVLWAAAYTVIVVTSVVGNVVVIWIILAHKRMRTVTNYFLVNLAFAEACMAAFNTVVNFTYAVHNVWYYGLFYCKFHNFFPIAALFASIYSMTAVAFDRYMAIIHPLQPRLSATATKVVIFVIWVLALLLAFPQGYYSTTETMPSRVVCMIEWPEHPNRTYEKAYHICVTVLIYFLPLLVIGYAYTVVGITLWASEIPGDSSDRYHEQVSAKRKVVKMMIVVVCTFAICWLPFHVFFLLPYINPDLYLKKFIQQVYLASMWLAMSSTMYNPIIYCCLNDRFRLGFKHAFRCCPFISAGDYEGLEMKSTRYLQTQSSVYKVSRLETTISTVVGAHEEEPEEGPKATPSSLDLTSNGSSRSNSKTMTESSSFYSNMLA
# Outline: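 Rat submaxillary gland membranes; radioligand displacement read by filter-based scintillation counting after 1 h. Primary screen in duplicate at 25 uM; actives retested in concentration series; loss of binding fitted versus DMSO.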
# [8] = target: rat Opioid Receptor, Non-selective Sodium (Na+) Binding, Oprm1 (gene 25601) (UniProt P33535); test: NVS_GPCR_rOpiate_NonSelectiveNa: NovaScreen (NVS) G Protein-Coupled Receptor Assay for rat Opioid Receptor, Non-selective Sodium (Na+) Binding (AID 2283311)
# rat Opioid Receptor, Non-selective Sodium (Na+) Binding, Oprm1 (gene 25601), sequence (P33535 whole entry, looked up): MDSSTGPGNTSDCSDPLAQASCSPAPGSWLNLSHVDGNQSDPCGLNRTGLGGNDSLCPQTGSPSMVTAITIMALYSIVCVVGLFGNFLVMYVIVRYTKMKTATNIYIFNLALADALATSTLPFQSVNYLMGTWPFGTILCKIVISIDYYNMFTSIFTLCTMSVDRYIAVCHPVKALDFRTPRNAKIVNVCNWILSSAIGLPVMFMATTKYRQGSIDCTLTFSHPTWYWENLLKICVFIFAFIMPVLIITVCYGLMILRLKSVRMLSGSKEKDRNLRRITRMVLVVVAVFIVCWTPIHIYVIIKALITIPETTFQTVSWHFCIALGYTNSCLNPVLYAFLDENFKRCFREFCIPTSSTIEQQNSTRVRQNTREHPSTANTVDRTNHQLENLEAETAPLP
# Outline: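 Rat forebrain membranes, radioligand displacement with filter scintillation counting, 1.5 h incubation. Screened in duplicate at 25 µM; hits then run in concentration-response up to 50 µM; loss of binding fitted versus DMSO.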
# [9] = target: rat Adrenergic Receptor, Beta (Adrb), Non-selective Binding, Adrb1 (gene 24925) (UniProt P18090); test: NVS_GPCR_rAdrb_NonSelective: NovaScreen (NVS) G Protein-Coupled Receptor Assay for rat Adrenergic Receptor, Beta (Adrb), Non-selective Binding (AID 2283298)
# rat Adrenergic Receptor, Beta (Adrb), Non-selective Binding, Adrb1 (gene 24925), sequence (P18090 whole entry, looked up): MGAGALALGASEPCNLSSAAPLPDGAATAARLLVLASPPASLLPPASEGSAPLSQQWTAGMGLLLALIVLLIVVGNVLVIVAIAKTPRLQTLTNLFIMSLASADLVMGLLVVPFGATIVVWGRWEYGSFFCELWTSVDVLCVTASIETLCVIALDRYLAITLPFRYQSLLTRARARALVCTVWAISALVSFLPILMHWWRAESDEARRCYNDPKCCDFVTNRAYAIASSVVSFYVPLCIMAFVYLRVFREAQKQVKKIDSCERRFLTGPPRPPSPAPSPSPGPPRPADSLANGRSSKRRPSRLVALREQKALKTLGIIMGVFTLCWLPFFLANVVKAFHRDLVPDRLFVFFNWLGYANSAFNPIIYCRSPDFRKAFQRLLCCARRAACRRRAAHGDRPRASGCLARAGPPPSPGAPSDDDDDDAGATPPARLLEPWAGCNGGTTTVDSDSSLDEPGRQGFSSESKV
# Outline: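 Non-selective beta-adrenergic radioligand binding in rat cortical membranes, 1 h incubation, filter-based scintillation read-out. Primary screen 25 uM in duplicate; hits retested in concentration-response up to 50 uM, DMSO baseline.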
smiles,measurement,setting,value
CN(Cc1cnc2nc(N)nc(N)c2n1)c1ccc(C(=O)N[C@@H](CCC(=O)O)C(=O)O)cc1,AC50,[1],3.06 µM (active)
CCCCc1oc2ccccc2c1C(=O)c1cc(I)c(OCCN(CC)CC)c(I)c1,AC50,[2],9.13 µM (active)
same,AC50,[3],10.8 µM (active)
same,AC50,[4],6.48 µM (active)
same,AC50,Adra2b (gene 24174),11.4 µM (active)
NC(=NCCCCCCN=C(N)/N=C(\N)Nc1ccc(Cl)cc1)/N=C(\N)Nc1ccc(Cl)cc1,AC50,[3],17.6 µM (active)
N=C(N)c1ccc(OCCCCCOc2ccc(C(=N)N)cc2)cc1,AC50,[5],14 µM (active)
same,AC50,[6],1.32 µM (active)
same,AC50,[2],1.06 µM (active)
same,AC50,[3],3.49 µM (active)
same,AC50,[4],0.362 µM (active)
same,AC50,Adra2b (gene 24174),9.06 µM (active)
same,outcome,[7],inactive
same,AC50,[8],18.4 µM (active)
CN(C)CCOC(c1ccccc1)c1ccccc1,AC50,[5],7.06 µM (active)
same,AC50,[2],9.65 µM (active)
same,AC50,[3],8.43 µM (active)
same,outcome,[4],inactive
same,AC50,Adra2b (gene 24174),3.12 µM (active)
same,outcome,[8],inactive
COC1=CC(=O)C[C@@H](C)[C@]12Oc1c(Cl)c(OC)cc(OC)c1C2=O,AC50,[3],3.69 µM (active)
O=C(CCCN1CCC(O)(c2ccc(Cl)cc2)CC1)c1ccc(F)cc1,AC50,[9],18.2 µM (active)
CN(C)c1ccc(C(=C2C=CC(=[N+](C)C)C=C2)c2ccccc2)cc1,AC50,[3],8.31 µM (active) and 7.55 µM (active)
